Drawing on publication PMC7862700, “An all-to-all approach to the identification of sequence-specific readers for epigenetic DNA modifications on cytosine”, this text covers binding signal for eight sequences.

Holding throughout (test): DAPPL (digital affinity profiling via proximity ligation, sequencing); 10 mM Tris-HCl pH 7.5, 50 mM NaCl, 1 mM DTT, 4% glycerol, room temperature, 30 min; GST-TFs on glutathione beads, 16-mer random dsDNA library, 0.1% formaldehyde crosslink after washing; high values mean tight binding
For one assay, the target named is T1, FEV (Homo sapiens, UniProt Q99581 1-238).
T1 sequence: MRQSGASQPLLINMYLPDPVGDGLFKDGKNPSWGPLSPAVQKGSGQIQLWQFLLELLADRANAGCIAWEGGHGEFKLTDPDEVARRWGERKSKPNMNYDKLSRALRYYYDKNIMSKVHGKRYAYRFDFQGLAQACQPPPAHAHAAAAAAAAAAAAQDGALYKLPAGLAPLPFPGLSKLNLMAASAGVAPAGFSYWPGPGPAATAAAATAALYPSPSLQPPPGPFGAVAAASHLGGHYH
The note with it: protein: recombinant; tags: N-terminal GST; dsDNA, one strand shown. The method, boiled down:
(§1)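 Yeast served to express human transcription factors as GST fusions, which were then captured on glutathione beads and labelled with DNA barcodes. Pooled with a tag-only sample, they were incubated with 200 nmole of a 16-mer random double-stranded DNA library for 30 min at room temperature in Tris/NaCl/DTT/glycerol buffer, washed, crosslinked with 0.1% formaldehyde, ligated by proximity, amplified by PCR and sequenced. Dividing each hexamer's read frequency for a factor by its frequency for the tag-only sample gives the binding signal.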

The next assay has as its target ETV5 (Homo sapiens, UniProt P41161 1-510). The settings on record: protein: recombinant; tags: N-terminal GST; dsDNA, one strand shown. The method in brief: as §1
The target of another assay is HSF1 (Homo sapiens, UniProt Q00613 1-529). The settings on record: protein: recombinant; tags: N-terminal GST; chain copies: 3; dsDNA, one strand shown. The method, boiled down: as §1
A further assay addresses T2, SPIC (Homo sapiens, UniProt Q8N5J4 1-248).
T2 sequence: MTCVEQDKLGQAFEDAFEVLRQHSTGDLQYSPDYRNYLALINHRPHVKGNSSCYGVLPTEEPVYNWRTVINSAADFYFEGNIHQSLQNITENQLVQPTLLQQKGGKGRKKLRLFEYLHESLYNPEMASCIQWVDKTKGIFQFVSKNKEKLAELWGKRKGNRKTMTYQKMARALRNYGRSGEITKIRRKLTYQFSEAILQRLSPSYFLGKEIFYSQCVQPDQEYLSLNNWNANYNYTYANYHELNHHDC
The note with it: protein: recombinant; tags: N-terminal GST; dsDNA, one strand shown. The method in brief:
as §1

A further assay has as its target ELF4 (Homo sapiens, UniProt Q99607 1-663). The settings on record: protein: recombinant; tags: N-terminal GST; dsDNA, one strand shown. The method, boiled down: as §1
The target of a further assay is T3, ELK4 (Homo sapiens, UniProt P28324-2 1-405).
T3 sequence: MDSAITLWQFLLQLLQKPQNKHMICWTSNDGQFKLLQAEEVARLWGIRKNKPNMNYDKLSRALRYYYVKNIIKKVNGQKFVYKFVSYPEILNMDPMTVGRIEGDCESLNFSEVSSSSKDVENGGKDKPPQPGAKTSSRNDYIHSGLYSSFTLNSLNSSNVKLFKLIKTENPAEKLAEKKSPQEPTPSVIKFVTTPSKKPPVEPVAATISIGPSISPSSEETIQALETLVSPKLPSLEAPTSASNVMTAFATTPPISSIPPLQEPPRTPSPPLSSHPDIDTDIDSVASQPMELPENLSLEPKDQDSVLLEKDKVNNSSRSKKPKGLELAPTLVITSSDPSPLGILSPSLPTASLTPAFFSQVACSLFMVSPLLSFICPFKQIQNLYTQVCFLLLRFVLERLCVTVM
The settings on record: protein: recombinant; tags: N-terminal GST; dsDNA, one strand shown. The method in brief:
as §1

The target in the next assay is T4, ETV2 (Homo sapiens, UniProt O00321 1-342).
T4 sequence: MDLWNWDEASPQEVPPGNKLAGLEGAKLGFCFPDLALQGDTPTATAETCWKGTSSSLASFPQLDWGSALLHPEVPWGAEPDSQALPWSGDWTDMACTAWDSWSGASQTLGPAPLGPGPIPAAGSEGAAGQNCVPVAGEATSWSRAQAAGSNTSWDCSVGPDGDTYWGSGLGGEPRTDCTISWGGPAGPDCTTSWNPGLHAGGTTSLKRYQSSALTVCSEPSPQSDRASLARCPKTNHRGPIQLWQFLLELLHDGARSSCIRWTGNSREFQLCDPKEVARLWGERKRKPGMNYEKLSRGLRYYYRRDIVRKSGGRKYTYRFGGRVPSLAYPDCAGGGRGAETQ
The note with it: protein: recombinant; tags: N-terminal GST; dsDNA, one strand shown. The method, boiled down: as §1

Another assay deals with T5, ELF3 (Homo sapiens, UniProt P78545 1-371).
T5 sequence: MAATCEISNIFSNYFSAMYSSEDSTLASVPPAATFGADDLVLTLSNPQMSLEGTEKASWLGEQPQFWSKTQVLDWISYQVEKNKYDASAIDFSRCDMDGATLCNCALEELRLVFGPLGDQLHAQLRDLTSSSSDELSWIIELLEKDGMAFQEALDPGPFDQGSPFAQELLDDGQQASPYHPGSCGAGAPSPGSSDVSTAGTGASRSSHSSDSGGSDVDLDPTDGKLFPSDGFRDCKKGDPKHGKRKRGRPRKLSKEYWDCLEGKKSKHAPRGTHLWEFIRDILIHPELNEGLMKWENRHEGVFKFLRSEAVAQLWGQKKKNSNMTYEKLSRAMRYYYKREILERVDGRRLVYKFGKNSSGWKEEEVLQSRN
The note with it: protein: recombinant; tags: N-terminal GST; dsDNA, one strand shown. The method, boiled down:
as §1

A further assay deals with CRX (Homo sapiens, UniProt O43186 1-299). The settings on record: protein: recombinant; tags: N-terminal GST; dsDNA, one strand shown. The method in brief: as §1
A further assay has as its target ETV1 (Homo sapiens, UniProt P50549 1-477). The settings on record: protein: recombinant; tags: N-terminal GST; dsDNA, one strand shown. The method, boiled down: as §1

Sequence of ELF4 (Q99607 whole entry): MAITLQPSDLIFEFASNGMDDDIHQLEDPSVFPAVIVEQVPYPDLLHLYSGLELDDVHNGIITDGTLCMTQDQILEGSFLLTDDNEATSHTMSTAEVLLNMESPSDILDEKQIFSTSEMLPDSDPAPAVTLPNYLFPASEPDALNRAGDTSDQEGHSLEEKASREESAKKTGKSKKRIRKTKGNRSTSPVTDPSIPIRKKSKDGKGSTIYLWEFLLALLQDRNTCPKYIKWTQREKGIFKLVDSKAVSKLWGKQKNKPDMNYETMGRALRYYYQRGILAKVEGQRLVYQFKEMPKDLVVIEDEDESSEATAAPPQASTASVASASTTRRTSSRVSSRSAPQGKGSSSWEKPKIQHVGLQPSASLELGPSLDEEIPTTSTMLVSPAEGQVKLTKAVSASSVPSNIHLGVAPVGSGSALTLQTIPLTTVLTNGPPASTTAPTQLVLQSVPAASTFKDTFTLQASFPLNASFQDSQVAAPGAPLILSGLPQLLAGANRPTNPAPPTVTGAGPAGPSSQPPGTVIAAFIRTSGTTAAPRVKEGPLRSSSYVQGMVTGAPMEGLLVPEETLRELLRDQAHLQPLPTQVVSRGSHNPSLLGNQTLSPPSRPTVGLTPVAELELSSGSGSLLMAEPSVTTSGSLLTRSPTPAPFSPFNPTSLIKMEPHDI
Sequence of HSF1 (Q00613 whole entry): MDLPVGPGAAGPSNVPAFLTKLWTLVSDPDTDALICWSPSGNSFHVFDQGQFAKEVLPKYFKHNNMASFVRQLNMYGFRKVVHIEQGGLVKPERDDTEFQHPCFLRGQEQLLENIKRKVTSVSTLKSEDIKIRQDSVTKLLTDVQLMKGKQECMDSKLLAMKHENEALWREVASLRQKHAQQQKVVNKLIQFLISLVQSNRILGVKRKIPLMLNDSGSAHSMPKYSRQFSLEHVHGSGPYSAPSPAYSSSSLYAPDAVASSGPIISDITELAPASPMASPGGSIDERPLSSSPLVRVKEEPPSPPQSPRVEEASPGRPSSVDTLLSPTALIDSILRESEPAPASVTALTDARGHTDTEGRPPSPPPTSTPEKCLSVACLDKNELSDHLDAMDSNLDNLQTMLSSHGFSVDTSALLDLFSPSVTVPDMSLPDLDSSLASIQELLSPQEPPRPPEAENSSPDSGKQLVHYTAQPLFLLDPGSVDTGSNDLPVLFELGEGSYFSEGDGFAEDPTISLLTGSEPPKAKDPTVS
Sequence of CRX (O43186 whole entry): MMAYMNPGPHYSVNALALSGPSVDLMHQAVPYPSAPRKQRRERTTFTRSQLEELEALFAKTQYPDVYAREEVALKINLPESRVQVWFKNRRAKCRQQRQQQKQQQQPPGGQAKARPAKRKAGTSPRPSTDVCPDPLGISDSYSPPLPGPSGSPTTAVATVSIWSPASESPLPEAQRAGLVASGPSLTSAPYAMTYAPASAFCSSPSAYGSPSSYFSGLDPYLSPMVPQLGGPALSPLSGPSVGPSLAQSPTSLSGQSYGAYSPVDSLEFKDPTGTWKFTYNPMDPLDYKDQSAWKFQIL
Sequence of ETV5 (P41161 whole entry): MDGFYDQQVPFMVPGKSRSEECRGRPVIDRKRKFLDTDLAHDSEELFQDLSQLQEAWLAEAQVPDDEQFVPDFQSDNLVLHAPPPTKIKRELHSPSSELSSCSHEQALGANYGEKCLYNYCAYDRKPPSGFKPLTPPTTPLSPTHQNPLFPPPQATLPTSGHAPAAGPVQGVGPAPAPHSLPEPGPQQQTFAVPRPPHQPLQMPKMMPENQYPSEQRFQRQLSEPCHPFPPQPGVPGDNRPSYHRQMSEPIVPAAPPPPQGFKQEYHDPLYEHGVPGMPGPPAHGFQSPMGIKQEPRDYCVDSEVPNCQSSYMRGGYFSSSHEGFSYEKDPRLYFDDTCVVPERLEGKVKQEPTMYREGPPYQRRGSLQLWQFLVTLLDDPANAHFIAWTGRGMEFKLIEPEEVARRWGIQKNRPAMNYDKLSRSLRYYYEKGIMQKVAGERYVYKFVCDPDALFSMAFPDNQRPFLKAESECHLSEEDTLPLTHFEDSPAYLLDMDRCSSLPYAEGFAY
Sequence of ETV1 (P50549 whole entry): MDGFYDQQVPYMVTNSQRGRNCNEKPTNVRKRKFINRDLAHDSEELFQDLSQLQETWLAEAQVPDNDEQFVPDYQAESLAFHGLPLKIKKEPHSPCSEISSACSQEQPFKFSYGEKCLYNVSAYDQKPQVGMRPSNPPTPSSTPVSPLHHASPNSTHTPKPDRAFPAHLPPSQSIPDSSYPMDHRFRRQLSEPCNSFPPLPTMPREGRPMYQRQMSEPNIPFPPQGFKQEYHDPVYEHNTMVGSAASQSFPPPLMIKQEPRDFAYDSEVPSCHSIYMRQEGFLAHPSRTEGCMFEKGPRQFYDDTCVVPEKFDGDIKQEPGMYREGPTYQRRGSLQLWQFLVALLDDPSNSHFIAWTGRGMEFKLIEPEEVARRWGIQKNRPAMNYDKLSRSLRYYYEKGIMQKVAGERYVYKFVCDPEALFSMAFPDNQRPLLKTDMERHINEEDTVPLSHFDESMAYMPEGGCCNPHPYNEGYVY

As for TCAACT, the binding signal was 1.36 fold enrichment (6-mer frequency, TF over GST control) in the assay with FEV; 1.26 fold enrichment (6-mer frequency, TF over GST control) with ETV5; 1.2 fold enrichment (6-mer frequency, TF over GST control) with HSF1; 1.32 fold enrichment (6-mer frequency, TF over GST control) with SPIC; 1.27 fold enrichment (6-mer frequency, TF over GST control) with ELF4; 1.36 fold enrichment (6-mer frequency, TF over GST control) with ELK4. In addition, the binding signal is 1.41 fold enrichment (6-mer frequency, TF over GST control) in the assay with ETV2; 1.37 fold enrichment (6-mer frequency, TF over GST control) with ELF3; 1.34 fold enrichment (6-mer frequency, TF over GST control) in the assay with CRX; 1.26 fold enrichment (6-mer frequency, TF over GST control) with ETV1.
For TGGTCT, the binding signal with FEV is 1.45 fold enrichment (6-mer frequency, TF over GST control); with ETV5, 1.52 fold enrichment (6-mer frequency, TF over GST control); with HSF1, 1.12 fold enrichment (6-mer frequency, TF over GST control); in the assay with SPIC it was 1.34 fold enrichment (6-mer frequency, TF over GST control); in the assay with ELF4, 1.57 fold enrichment (6-mer frequency, TF over GST control); in the assay with ELK4 it was 1.48 fold enrichment (6-mer frequency, TF over GST control). The binding signal in the assay with ETV2 is 1.33 fold enrichment (6-mer frequency, TF over GST control); with ELF3, 1.28 fold enrichment (6-mer frequency, TF over GST control); in the assay with CRX it was 1.17 fold enrichment (6-mer frequency, TF over GST control); with ETV1, 1.5 fold enrichment (6-mer frequency, TF over GST control).
Consider CTTAGA, for which the binding signal was 1.15 fold enrichment (6-mer frequency, TF over GST control) with FEV; 1.06 fold enrichment (6-mer frequency, TF over GST control) in the assay with ETV5; 1.53 fold enrichment (6-mer frequency, TF over GST control) in the assay with HSF1; 1.27 fold enrichment (6-mer frequency, TF over GST control) with SPIC; 1.09 fold enrichment (6-mer frequency, TF over GST control) in the assay with ELF4; 1.24 fold enrichment (6-mer frequency, TF over GST control) with ELK4. The binding signal with ETV2 was 1.15 fold enrichment (6-mer frequency, TF over GST control); with ELF3, 1.07 fold enrichment (6-mer frequency, TF over GST control); with CRX, 1.69 fold enrichment (6-mer frequency, TF over GST control); with ETV1, 1.14 fold enrichment (6-mer frequency, TF over GST control).
For the sequence GTTCCT, the binding signal with FEV was 1.75 fold enrichment (6-mer frequency, TF over GST control); in the assay with ETV5, 1.91 fold enrichment (6-mer frequency, TF over GST control); with HSF1 it was 1.43 fold enrichment (6-mer frequency, TF over GST control); with SPIC it was 1.96 fold enrichment (6-mer frequency, TF over GST control); with ELF4, 1.6 fold enrichment (6-mer frequency, TF over GST control); in the assay with ELK4, 1.48 fold enrichment (6-mer frequency, TF over GST control). Further, the binding signal with ETV2 was 1.65 fold enrichment (6-mer frequency, TF over GST control); with ELF3, 1.6 fold enrichment (6-mer frequency, TF over GST control); with CRX, 1.07 fold enrichment (6-mer frequency, TF over GST control); in the assay with ETV1, 1.79 fold enrichment (6-mer frequency, TF over GST control).
With CTAACC, the binding signal is 1.16 fold enrichment (6-mer frequency, TF over GST control) with FEV; 1.19 fold enrichment (6-mer frequency, TF over GST control) with ETV5; 1.05 fold enrichment (6-mer frequency, TF over GST control) with HSF1; 1.08 fold enrichment (6-mer frequency, TF over GST control) in the assay with SPIC; 1.2 fold enrichment (6-mer frequency, TF over GST control) with ELF4; 1 fold enrichment (6-mer frequency, TF over GST control) with ELK4. For the same sequence, the binding signal with ETV2 was 1.11 fold enrichment (6-mer frequency, TF over GST control); in the assay with ELF3 it was 1.27 fold enrichment (6-mer frequency, TF over GST control); in the assay with CRX it was 1.09 fold enrichment (6-mer frequency, TF over GST control); in the assay with ETV1, 1.16 fold enrichment (6-mer frequency, TF over GST control).
On to TCTATT, for which the binding signal with FEV was 1.22 fold enrichment (6-mer frequency, TF over GST control); with ETV5 it was 1.3 fold enrichment (6-mer frequency, TF over GST control); in the assay with HSF1, 1.43 fold enrichment (6-mer frequency, TF over GST control); in the assay with SPIC it was 1.57 fold enrichment (6-mer frequency, TF over GST control); with ELF4, 1.27 fold enrichment (6-mer frequency, TF over GST control); with ELK4, 1.25 fold enrichment (6-mer frequency, TF over GST control). The binding signal with ETV2 was 1.16 fold enrichment (6-mer frequency, TF over GST control); with ELF3 it was 1.35 fold enrichment (6-mer frequency, TF over GST control); with CRX, 1.37 fold enrichment (6-mer frequency, TF over GST control); with ETV1, 1.25 fold enrichment (6-mer frequency, TF over GST control).
In the case of CAAAAC, the binding signal with FEV was 1.3 fold enrichment (6-mer frequency, TF over GST control); with ETV5 it was 1.26 fold enrichment (6-mer frequency, TF over GST control); with HSF1 it was 1.05 fold enrichment (6-mer frequency, TF over GST control); with SPIC, 1.23 fold enrichment (6-mer frequency, TF over GST control); in the assay with ELF4, 1.34 fold enrichment (6-mer frequency, TF over GST control); with ELK4 it was 1.28 fold enrichment (6-mer frequency, TF over GST control). Besides, the binding signal in the assay with ETV2 was 1.24 fold enrichment (6-mer frequency, TF over GST control); with ELF3 it was 1.28 fold enrichment (6-mer frequency, TF over GST control); with CRX, 1.02 fold enrichment (6-mer frequency, TF over GST control); with ETV1, 1.2 fold enrichment (6-mer frequency, TF over GST control).
In the case of TCATAT, the binding signal with FEV was 1.24 fold enrichment (6-mer frequency, TF over GST control); with ETV5, 1.23 fold enrichment (6-mer frequency, TF over GST control); with HSF1, 1.15 fold enrichment (6-mer frequency, TF over GST control); with SPIC, 1.13 fold enrichment (6-mer frequency, TF over GST control); in the assay with ELF4, 1.28 fold enrichment (6-mer frequency, TF over GST control); with ELK4 it was 1.23 fold enrichment (6-mer frequency, TF over GST control). The binding signal with ETV2 is 1.29 fold enrichment (6-mer frequency, TF over GST control); with ELF3 it was 1.23 fold enrichment (6-mer frequency, TF over GST control); with CRX it was 1.22 fold enrichment (6-mer frequency, TF over GST control); in the assay with ETV1, 1.35 fold enrichment (6-mer frequency, TF over GST control).
